Records with an inconclusive call do not appear. The source made the active and inactive calls. Calls come from the whole dose curve; as a rule, active = well fitted curve in the direction sought with a large enough effect; inconclusive = small, poorly fitted or top-dose-only effect, or another doubt; inactive = no such curve, though single readings can be large; an effect the other way counts as inactive or inconclusive.
Columns and labels:
[1] = system: Es-2; assay: Primary qHTS to identify gynecologic anti-cancer compounds using libraries of approved drugs and bioactive compounds (AID 1345084); settings: Gynecologic cancer cell panel viability, ATPlite luminescence, 48 h; series mostly up to 57.5 µM; note: nearly all actives have a fitted effect of over 55% in size
In short: (§1)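 Cytotoxicity screen measuring ATP content by luciferase luminescence. Each compound is applied at five concentrations for 48 h at 37 C with 5% CO2.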

[2] = system: HeLa; assay: as above; settings: Gynecologic cancer cell panel viability, ATPlite luminescence, 48 h; series mostly up to 57.5 µM
In short: as §1

[3] = system: Hek293T; assay: as above; settings: Gynecologic cancer cell panel viability, ATPlite luminescence, 48 h, control line for the selectivity index; series mostly up to 57.5 µM
In short: as §1

[4] = system: JEG-3; assay: as above; settings: Gynecologic cancer cell panel viability, ATPlite luminescence, 48 h; series mostly up to 57.5 µM
In short: as §1

[5] = system: OV90; assay: as above; settings: Gynecologic cancer cell panel viability, ATPlite luminescence, 48 h; series mostly up to 57.5 µM
In short: as §1

[6] = system: PA-1; assay: as above; settings: Gynecologic cancer cell panel viability, ATPlite luminescence, 48 h; series mostly up to 57.5 µM
In short: as §1

[7] = system: SKOV3; assay: as above; settings: Gynecologic cancer cell panel viability, ATPlite luminescence, 48 h; series mostly up to 57.5 µM
In short: as §1

[8] = system: Tov-21-G; assay: as above; settings: Gynecologic cancer cell panel viability, ATPlite luminescence, 48 h; series mostly up to 57.5 µM
In short: as §1

[9] = system: Tov112D; assay: as above; settings: Gynecologic cancer cell panel viability, ATPlite luminescence, 48 h; series mostly up to 57.5 µM
In short: as §1

[10] = Drug repurposing screens with cells derived from glioblastoma tumor samples (AID 1345199); settings: GBM patient neurospheres viability, ATP luminescence, 48 h; for Potency: tumour line A; note: potency is the fitted concentration of half-maximal effect; for all read-outs here: nearly all actives have a fitted effect of over 40% in size
In short: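 Primary testing used CD133+ neurospheres from four GBM patients, seven concentrations, 48 h exposure and ATP-based viability; confirmation added three slower-growing patient lines.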

[11] = at 45.9 µM (top of the series), tumour line B
[12] = at 45.9 µM (top of the series), tumour line D
[13] = at 46.1 µM (top of the series), tumour line C
[14] = at 20 µM (top of the series), tumour line C
[15] = at 21.2 µM (top of the series), tumour line B
[16] = at 21.2 µM (top of the series), tumour line D
% is set by controls: 0 for no effect and ±100 for the full control effect.

FC1(F)C(F)(F)C(F)(F)C2(F)C(F)(F)C(F)(F)C(F)(F)C(F)(F)C2(F)C1(F)F (centres undefined)
inactive: Potency [1] | Potency [2] | Potency [3] | Potency [4] | Potency [5] | Potency [6] | Potency [7] | Potency [8] | Potency [9] | activity, negative = cell killing [10, 11] -14.2% | activity, negative = cell killing [10, 12] -0.34% | activity, negative = cell killing [10, 13] -17%

CN(C)CCN1C(=O)c2ccccc2N(C)c2ccccc21
inactive: Potency [1] | Potency [2] | Potency [3] | Potency [4] | Potency [5] | Potency [6] | Potency [7] | Potency [8] | Potency [9] | activity, negative = cell killing [10, 11] -10.1% | activity, negative = cell killing [10, 12] -18.4% | activity, negative = cell killing [10, 13] 4.2%

COP(=O)(OC)OC(c1ccc(Cl)cc1)P(=O)(OC)OC (centres undefined)
inactive: Potency [1] | Potency [2] | Potency [3] | Potency [4] | Potency [5] | Potency [6] | Potency [7] | Potency [8] | Potency [9] | activity, negative = cell killing [10, 11] -15.7% | activity, negative = cell killing [10, 12] -14.1% | activity, negative = cell killing [10, 13] -24.8%

OC[C@H]1O[C@@H](Oc2ccc(O)cc2)[C@H](O)[C@@H](O)[C@@H]1O
inactive: Potency [1] | Potency [2] | Potency [3] | Potency [4] | Potency [5] | Potency [6] | Potency [7] | Potency [8] | Potency [9] | activity, negative = cell killing [10, 11] 0.949% | activity, negative = cell killing [10, 12] 7.3% | activity, negative = cell killing [10, 13] -9.99%

c1ccc(CC2=NCCN2)cc1
inactive: Potency [1] | Potency [2] | Potency [3] | Potency [4] | Potency [5] | Potency [6] | Potency [7] | Potency [8] | Potency [9] | activity, negative = cell killing [10, 14] -9.44% | activity, negative = cell killing [10, 15] -1.18% | activity, negative = cell killing [10, 16] -24.9%

NC(=S)N/N=C/c1cccnc1
inactive: Potency [1] | Potency [2] | Potency [3] | Potency [4] | Potency [5] | Potency [6] | Potency [7] | Potency [8] | Potency [9] | activity, negative = cell killing [10, 11] -6.47% | activity, negative = cell killing [10, 12] 0.861% | activity, negative = cell killing [10, 13] -3.6%

CC(=O)Nc1ncc([N+](=O)[O-])s1
inactive: Potency [1] | Potency [2] | Potency [3] | Potency [4] | Potency [5] | Potency [6] | Potency [7] | Potency [8] | Potency [9] | activity, negative = cell killing [10, 11] -7.38% | activity, negative = cell killing [10, 12] -8.31% | activity, negative = cell killing [10, 13] -21.7%

C[C@@H](O)[C@H]1C(=O)N2C(C(=O)O)=C([C@H]3CCCO3)S[C@H]12
inactive: Potency [1] | Potency [2] | Potency [3] | Potency [4] | Potency [5] | Potency [6] | Potency [7] | Potency [8] | Potency [9] | activity, negative = cell killing [10, 11] -7.31% | activity, negative = cell killing [10, 12] -12.1% | activity, negative = cell killing [10, 13] -5.94%

CN(C)CCOC(=O)C(c1ccccc1)C1(O)CCCC1 (centres undefined)
inactive: Potency [1] | Potency [2] | Potency [3] | Potency [4] | Potency [5] | Potency [6] | Potency [7] | Potency [8] | Potency [9] | activity, negative = cell killing [10, 11] -2.94% | activity, negative = cell killing [10, 12] -18.8% | activity, negative = cell killing [10, 13] -22.9%

NC(=O)C1(N2CCCCC2)CCN(CCCC(=O)c2ccc(F)cc2)CC1
active: Potency [10] 10 µM
inactive: Potency [1] | Potency [2] | Potency [3] | Potency [4] | Potency [5] | Potency [6] | Potency [7] | Potency [8] | Potency [9] | activity, negative = cell killing [10, 11] -7.35% | activity, negative = cell killing [10, 12] -28%

Cc1cc2c(OCC(CNC(C)(C)C)OC(=O)c3ccccc3)cccc2[nH]1 (centres undefined)
inactive: Potency [1] | Potency [2] | Potency [3] | Potency [4] | Potency [5] | Potency [6] | Potency [7] | Potency [8] | Potency [9] | activity, negative = cell killing [10, 11] -19.3% | activity, negative = cell killing [10, 12] -5.62% | activity, negative = cell killing [10, 13] -10.8%

N[C@H](C(=O)O)[C@@H](O)c1ccc(O)c(O)c1
inactive: Potency [1] | Potency [2] | Potency [3] | Potency [4] | Potency [5] | Potency [6] | Potency [7] | Potency [8] | Potency [9] | activity, negative = cell killing [10, 11] -8.13% | activity, negative = cell killing [10, 12] -33.1% | activity, negative = cell killing [10, 13] -8.89%

COc1ccc(C(=O)c2ccccc2O)c(O)c1
inactive: Potency [1] | Potency [2] | Potency [3] | Potency [4] | Potency [5] | Potency [6] | Potency [7] | Potency [8] | Potency [9] | activity, negative = cell killing [10, 14] -19.6% | activity, negative = cell killing [10, 15] 4.62% | activity, negative = cell killing [10, 16] -15.3%

C#C[C@]1(O)CC[C@H]2[C@@H]3CCc4cc(OC)ccc4[C@H]3CC[C@@]21C
active: Potency [10] 39.8 µM
inactive: Potency [1] | Potency [2] | Potency [3] | Potency [4] | Potency [5] | Potency [6] | Potency [7] | Potency [8] | Potency [9] | activity, negative = cell killing [10, 11] -27.2% | activity, negative = cell killing [10, 13] -5.96%

CC(=O)Nc1ccc(S(=O)(=O)Nc2ccc([N+](=O)[O-])cc2)cc1
inactive: Potency [1] | Potency [2] | Potency [3] | Potency [4] | Potency [5] | Potency [6] | Potency [7] | Potency [8] | Potency [9] | activity, negative = cell killing [10, 11] -8.95% | activity, negative = cell killing [10, 12] -28.3% | activity, negative = cell killing [10, 13] 10.9%

CC(C(=O)O)c1cccc(Oc2ccccc2)c1 (centres undefined)
inactive: Potency [1] | Potency [2] | Potency [3] | Potency [4] | Potency [5] | Potency [6] | Potency [7] | Potency [8] | Potency [9] | activity, negative = cell killing [10, 14] 4.85% | activity, negative = cell killing [10, 15] -4.71% | activity, negative = cell killing [10, 16] -19.7%

O=C1[C@H](CC[C@H](O)c2ccc(F)cc2)[C@@H](c2ccc(O)cc2)N1c1ccc(F)cc1
inactive: Potency [1] | Potency [2] | Potency [3] | Potency [4] | Potency [5] | Potency [6] | Potency [7] | Potency [8] | Potency [9] | activity, negative = cell killing [10, 11] -11.2% | activity, negative = cell killing [10, 12] -13.5% | activity, negative = cell killing [10, 13] 1.66%

Source: PubChem BioAssay (NCATS)
